# Bioassay records as filed in PubChem.
# NPR1 antag = antagonists of human natriuretic peptide receptor Npr1 | 1.6% of 76,000 active | P16066 | HEK293 hNpr1 GloSensor cGMP, ANP-stimulated luminescence | Potency, µM (series often up to 46.3 µM), without a hit: at the top dose activity change, negative = inhibition, actives largely listed as inhibitors; calls by dose curve; also: nearly all actives have a fitted effect of over 60% in size
#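 Compound pre-incubated 30 min at room temperature on GloSensor-loaded HEK293 cells stably carrying hNpr1 and the pGS-40F cGMP biosensor. Stimulation uses hNppA at 0.1 nM final; luminescence is taken at baseline and 20 min post-agonist.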
# HEK cytotox = HEK 293 cell cytotoxicity; HEK 293 viability, ATP luminescence (CellTiter-Glo), 48-72 h; Potency, µM (doses to about 115 µM), inactives show at the highest dose activity change, negative = cytotoxicity, actives largely listed as inhibitors; 6.6% of 94,000 active; AID 1345083; also: nearly all actives have a fitted effect of over 60% in size
#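 CellTiter-Glo luminescence (cellular ATP) was read after 48 or 72 hr of compound exposure at 37 degree Celsius. Cells were HEK 293 plated at 250 cells/well.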
# 3T3 cytotox = cytotoxic compounds in NIH 3T3 cells; NIH 3T3 viability, CellTiter-Glo ATP luminescence, 48-72 h; Potency, µM (series often up to 96.7 µM), for the others: at the top dose activity change, negative = cytotoxicity, actives largely listed as inhibitors; 4.3% of 94,000 active; AID 1345082; also: nearly all actives have a fitted effect of over 55% in size
#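 ATP-dependent luminescence (CellTiter-Glo) served as the viability signal for NIH 3T3 cells treated with compound for 48 or 72 hr at 37 °C.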
# Luciferase inh = inhibitors of firefly (Photinus pyralis) luciferase; purified P. pyralis luciferase, luminescence, biochemical; Potency, µM (titrated, usually from 115 µM), most hits filed as inhibitors; 2.5% of 76,000 active; AID 1347043; also: nearly all actives have a fitted effect of over 65% in size
# Target sequence (P08659 whole entry, looked up): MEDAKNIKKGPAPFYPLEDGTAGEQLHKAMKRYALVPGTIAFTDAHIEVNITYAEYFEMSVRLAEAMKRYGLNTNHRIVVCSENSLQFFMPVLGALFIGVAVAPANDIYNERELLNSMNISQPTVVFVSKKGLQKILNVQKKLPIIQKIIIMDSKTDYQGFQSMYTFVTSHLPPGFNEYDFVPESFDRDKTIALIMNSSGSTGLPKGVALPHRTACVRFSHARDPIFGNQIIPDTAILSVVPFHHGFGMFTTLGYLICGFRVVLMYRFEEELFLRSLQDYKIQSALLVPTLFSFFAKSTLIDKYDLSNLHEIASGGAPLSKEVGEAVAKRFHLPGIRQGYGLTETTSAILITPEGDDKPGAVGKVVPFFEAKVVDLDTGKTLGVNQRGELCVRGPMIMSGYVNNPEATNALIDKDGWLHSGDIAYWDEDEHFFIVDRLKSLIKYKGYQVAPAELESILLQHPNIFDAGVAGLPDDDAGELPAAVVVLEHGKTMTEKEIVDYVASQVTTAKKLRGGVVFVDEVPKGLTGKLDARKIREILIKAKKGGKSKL
#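 Cell-free enzyme assay, 10nM P. pyralis luciferase, luciferin and ATP each at 10uM. Inhibition profiled over a 6-point titration, read as luminescence.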
# Active calls of the source: *; i = inactive; ? = inconclusive; / = no result shown; [ ] = dose if it differs, or a comment. The list is not random: actives were taken first. Their share in the collection is about 11%. Unless noted, calls follow the shape of the dose curve; as a rule, active = well fitted curve in the direction sought with a large enough effect; inconclusive = small, poorly fitted or top-dose-only effect, or another doubt; inactive = no such curve, though single readings can be large; an effect the other way counts as inactive or inconclusive. % is scaled to controls: 0 for no effect and ±100 for the full control effect; potency is read from the fitted curve at half-maximal effect.
SMILES,NPR1 antag,HEK cytotox,3T3 cytotox,Luciferase inh
COc1cc(-c2cc(C)c3cccc(OC)c3n2)cc2c1OCCN(C(=O)CCN)C2,0%,?,89µM*,i
O=C1CC(c2ccccc2)N(Cc2ccncc2)CCCN(S(=O)(=O)c2cccnc2)CCN1 (stereo not given),-3%,-23%,-26%,i
COc1cccc(N2CCN(c3nc(C(=O)NCc4cccnc4)cs3)CC2)c1,11µM*,32µM*,?,?
CCCNC(=O)N1C[C@@H]2C(=O)N(C(CC)c3cccs3)C(=O)[C@@H]2C1 (stereo not given in full),3%,6%,i,i
Cc1ncc(CN2CCCC2C(=O)Nc2ccc(-c3cccc(F)c3)cc2)n1C (stereo not given),16%,20µM*,?,i
Cc1cc(C)cc(-c2ccc(CN3CCCC3C(=O)NCCc3ccccc3)cc2)c1 (stereo not given),/,40µM*,32µM*,/
CCC1Oc2ccc(NC(=O)c3ccccc3)cc2CN(Cc2ccc(OC)cc2)C1=O (stereo not given),-16%,?,?,i
Cc1ccc(CN2CCCOCCNC(=O)[C@@H]3CCCC[C@@H]32)s1,3%,?,-27%,i
CCOC(=O)C1(Cc2ccccc2F)CCCN(C(=O)c2cccc(C(=O)OC)c2)C1 (stereo not given),-8%,?,?,i
CN(C)C(=O)c1cccc2c1CCN2C(=O)c1ccc(F)cc1,7%,-1%,-1%,i
Cn1nc2n(c1=O)CCC(N)CC2 (stereo not given),1%,-5%,-4%,i
CC(C)CNc1ccc2c(n1)C(C)(C(=O)Nc1ccncc1)CN(Cc1ccccc1)C2 (stereo not given),-16%[70.6 µM],32µM*,22µM*,i
CSc1ccccc1-c1nc(C2CCOC2)no1 (stereo not given),3%,-2%,?,i
Clc1ccc(-c2cnc3n2C[C@H](CNCc2ccc4c(c2)OCO4)OC3)cc1,?,89µM*,?,i
CC1Oc2ccc(NC(=O)c3cccs3)cc2CN(CCc2ccc(F)cc2)C1=O (stereo not given),-10%,?,-29%,i
Fc1ccccc1Nc1cnc2ccc(-c3ccccc3)nn12,-8%[70.6 µM],100µM*,?,i
COc1cc(CN2CCC(C)(NC(C)=O)CC2)cc(Nc2ccccc2)c1,-1%[70.6 µM],?,?,i
COc1ccc(C(=O)Nc2ccc([C@H]3OCC(=O)N(Cc4nccn4C)[C@@H]3CO)cc2)cc1,6%,-18%,-16%,40µM*
COc1cccc(C(=O)N2CCC3(CC2)CC(OC)CCO3)c1 (stereo not given),0%,i,i,i
Cc1nn(-c2ccccc2)c2c1C(C(C)C)N(C1CN(C(=O)C3CC3)C1)C2=O (stereo not given),/,-9%,-24%,/
CN1c2cc(C(=O)Nc3ccc(C(F)(F)F)cc3)ccc2C(=O)N2CCCCC21 (stereo not given),-8%,?,-27%,i
O=C(Nc1cc(Cl)cc(Cl)c1)N1CCCC1c1nncn1C1CCCC1 (stereo not given),-13%,?,?,i
CCn1c(=O)c2ccnn2c2ccc(C(=O)Nc3ccc(C)c(F)c3)cc21,4%,45µM*,-6%,i
COc1cccc(-c2cc(C3CCN(C(=O)c4cc(C)ccc4C)CC3)[nH]n2)c1,?,40µM*,?,i
COc1ccccc1N1CCN(C(=O)Cn2c(C)cc3nc4n(c(=O)c32)CCCCC4)CC1,-2%,?,28µM*,i
COC(=O)[C@H](NC(=O)[C@@H]1[C@@H](NC(=O)Nc2cccc(SC)c2)CCN1C(=O)c1cccn1C)C(C)C,3%,-3%,-2%,i
c1ccc(Cc2nnc([C@H]3CCN(C4CCCCC4)C3)o2)cc1,0%[70.6 µM],-29%[172 µM],-23%[174 µM],i
Cn1ccc2c(C(=O)NCCc3cnc[nH]3)nc(-c3ccccc3)cc21,-12%[70.6 µM],?,?,?
COc1ccc(-c2cc(C(=O)NCCc3ccccc3F)c3cnn(C)c3n2)cc1,/,32µM*,?,/
Cc1noc(C)c1S(=O)(=O)N1CCCC(CCc2ccc(F)c(F)c2)C1 (stereo not given),-15%,45µM*,?,i
